In the library only some 3% were active in any assay of this set; here they are far more common.
A549 viability – A549 cytotoxicity, counter-screen for Nrf2 inhibitors; AID 504648; 390,000 tested, 0.16% active; Potency, µM (doses to about 46 µM), usual class: inhibitors; A549 ARE-Fluc cells, CellTiter-Fluor viability, 18-24 h
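A549 ARE-Fluc cells in 5% FBS OPTI-MEM, 5000 cells/well, rested 2 h then exposed to compounds in concentration-response for 18-24 h at 37 °C. Viability by CellTiter-Fluor fluorescence (Ex 405/Em 525) after 30 min; luciferase luminescence (BugLite, 15 min, RT) read afterwards.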
TrxR1 inh – blocks rat thioredoxin reductase 1; recombinant rTrxR1, NADPH fluorescence consumption, selenite substrate; Potency, µM (series often up to 114 µM), actives largely listed as inhibitors; 390,000 tested, 1% active; AID 588453; further: nearly all actives have a fitted effect of over 65% in size
Target sequence (O89049 whole entry, looked up): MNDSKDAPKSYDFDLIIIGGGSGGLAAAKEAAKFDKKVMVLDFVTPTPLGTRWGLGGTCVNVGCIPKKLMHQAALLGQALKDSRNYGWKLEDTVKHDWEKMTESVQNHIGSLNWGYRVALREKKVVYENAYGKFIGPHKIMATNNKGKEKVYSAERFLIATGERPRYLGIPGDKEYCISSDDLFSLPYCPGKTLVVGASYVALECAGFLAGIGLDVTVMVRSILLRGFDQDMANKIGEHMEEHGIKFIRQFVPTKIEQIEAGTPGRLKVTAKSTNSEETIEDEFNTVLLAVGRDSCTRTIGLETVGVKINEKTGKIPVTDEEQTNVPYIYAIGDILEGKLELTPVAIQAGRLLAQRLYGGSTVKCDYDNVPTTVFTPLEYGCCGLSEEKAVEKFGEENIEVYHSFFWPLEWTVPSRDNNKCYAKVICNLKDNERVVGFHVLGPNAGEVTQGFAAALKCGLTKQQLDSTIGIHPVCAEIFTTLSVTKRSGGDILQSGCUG
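Rat TrxR1 (90 nM in the dispensed reagent) was pre-reduced with 400 uM NADPH for 5 min at room temperature, then incubated with compound for 15 min. After 400 uM selenite was added, NADPH fluorescence (Ex 340/Em 450 nm) was followed for 8 min.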
TrxR1 substrate – is turned over as a substrate by rat TrxR1; purified TrxR1 substrate turnover, NADPH consumption readout; Potency, µM (highest dose often 114 µM); AID 588456; 390,000 tested, 0.01% active; O89049; further: nearly all actives have a fitted effect of over 50% in size
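Rat TrxR1, dispensed at 90 nM, was prereduced with 400 uM NADPH (final) for 5 min at ~22 deg C, then incubated with compound 15 min before 400 uM selenite. A first-read NADPH fluorescence drop versus no-compound background flagged substrates.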
Nrf2 inh – inhibitors of Nrf2 signaling; AID 504444; A549 ARE-Fluc reporter, luciferase luminescence, 18-24 h; 360,000 tested, 2.1% active; Potency, µM (highest dose often 46 µM), most hits filed as inhibitors; further: nearly all actives have a fitted effect of over 60% in size
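Concentration-response testing used A549 ARE_Fluc cells at 5000 cells/well. Following an 18-24 h compound incubation, viability was read by fluorescence (Ex 405/Em 525) and luciferase output by luminescence.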
GALK inh – galactokinase (human) inhibition. Purified GALK, Kinase-Glo residual ATP luminescence. AID 1868. 270,000 tested, 0.007% active. Potency, µM (top dose mostly 57.5 µM), most hits filed as inhibitors
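Compounds were pin-transferred into ATP buffer (35 uM final), then GALK plus galactose (5 nM, 100 uM final) was added. After 1 h at room temperature, Kinase-Glo Plus was added and luminescence read after 10 min.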
Nrf2 ARE act – Nrf2 pathway activation; AREc32 ARE-luciferase reporter (MCF7-derived line), luminescence, 24 h; Potency, µM (top dose mostly 46.1 µM), actives largely listed as activators; 410,000 tested, 0.31% active; AID 624171; further: nearly all actives have a fitted effect of over 65% in size
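Reporter line AREc32 (ARE-Fluc), seeded overnight in OPTI-MEM with 5% FBS; compound pin-transferred, 24 hr at 37 deg C, 5% CO2; luminescent read-out.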
Numbers stand for hits; - = inactive; ? = inconclusive; . = no result shown; [ ] = dose if it differs, or a comment. The call rests on the fitted dose curve; in most records, active means well fitted curve in the direction sought with a large enough effect; inconclusive means small, poorly fitted or top-dose-only effect, or another doubt; inactive means no such curve, though single readings can be large; an effect the other way counts as inactive or inconclusive.

SMILES | A549 viability | TrxR1 inh | TrxR1 substrate | Nrf2 inh | GALK inh | Nrf2 ARE act
O=C(CN1CCN(Cc2ccccc2Cl)C1=O)NCc1ccccc1Cl | - | - | - | - | . | -
CCOC(=O)C[C@H]1c2cc(F)ccc2S(=O)(=O)N1Cc1cc(OC)c(OC)c(OC)c1 | . | - | - | . | . | .
CN(C)c1ccc(CN(C(=O)/C=C/c2ccco2)C2CCS(=O)(=O)C2)cc1 (configuration not stated) | - | - | - | - | - | -
O=C(Nc1ccc2ccccc2c1)c1cnccn1 | - | - | - | . | - | -
Cc1c(C(=O)Nc2ccc(-c3nnc4n3CCCCC4)cc2)oc2c1ccc1ccccc12 | ? | - | - | 9.2µM | - | -
COc1ccc(/C=C/C(=O)Nc2c(C)nn(C)c2C)cc1COc1ccc(Cl)cc1Br | - | - | - | ? | - | -
COc1ccc(NC(=O)CCc2c(C)nc3nc(CNC(=O)OC(C)(C)C)nn3c2C)cc1OC | - | - | - | - | . | -
CCc1nnc(NS(=O)(=O)c2ccc(NS(=O)(=O)c3ccccc3[N+](=O)[O-])cc2)s1 | - | - | - | - | . | -
Cc1sc2c(c1C)CN(C(C)(C)C)CN2C(=O)c1ccccc1 | - | ? | - | ? | - | 11.2µM
CC(C)(C)OC(=O)NCCCNc1ncnc2ccc(-c3ccc4c(c3)OCO4)cc12 | - | . | . | - | . | .
Cc1cc(Br)cn2c(Cc3ccsc3)c(-c3cccc(Cl)c3)nc12 | . | . | . | . | . | -
CCCN(CCC)C1CC(=O)N(Cc2ccccc2)C1=O (configuration not stated) | - | 20µM | - | - | - | -
COc1ccc(CN(Cc2ccccc2)C(=O)Nc2ccccc2)cc1COc1ccc(NC(C)=O)cc1 | - | - | - | - | . | .
O=C(Cc1ccc(Cl)cc1)Nc1ccc2oc(-c3ccc(F)cc3)nc2c1 | - | - | - | ? | . | -
COc1ccccc1-c1ccc(/C=C2\C=CC(=O)O2)o1 | - | 14.1µM | - | - | - | 15.8µM
COc1ccc(-c2nc3cccc(OC)c3c(=O)n2Cc2ccccc2)cc1COc1ccc(NC(C)=O)cc1 | - | . | . | - | . | .
Cc1ccccc1OCCOc1ccccc1C=C(C#N)C#N | . | . | . | . | - | .
CC(=O)Nc1ccc(NC(=S)NC(=O)/C=C/c2ccco2)cc1 | - | 39.8µM | - | ? | - | -
O=C(NCCSCc1ccccc1)c1ccc(C2SCC(=O)N2Cc2ccccc2)cc1 (configuration not stated) | - | - | - | 10µM | - | -
CCOC(=O)Cc1ccc(NC(=O)Nc2nnc(N3CCCCC3C)s2)cc1 (configuration not stated) | ? | - | - | 20.6µM | . | -
Cc1ccccc1-c1noc(-c2ccc(Cl)cc2)n1 | - | - | - | ? | - | -
O=C(/C=C/c1ccco1)N(Cc1ccc(Cl)cc1)C1CCS(=O)(=O)C1 (configuration not stated) | - | 25.1µM | - | ? | - | -
Cc1sc2ncnc(N3CCC(C(=O)N(C)CC(=O)Nc4cccc(F)c4)CC3)c2c1C | . | . | . | . | . | -
N/C(=N\OC(=O)c1ccccc1Cl)c1ccncc1 | - | - | - | ? | - | 8.9µM
CCCCCCn1c(C)nc2c(c1=O)c1nc3ccccc3nc1n2/N=C/c1ccco1 | ? | ? | - | 23µM | - | -
SMILES | A549 viability | TrxR1 inh | TrxR1 substrate | Nrf2 inh | GALK inh | Nrf2 ARE act
CC(C)(C)[C@]1(O)CCN2CC3c4ccccc4CCc4cccc(c43)[C@@H]2C1 (some centres not stated) | . | - | . | . | . | .
[O-]/[N+](=C\c1ccncc1)c1ccc(Br)cc1 | - | 35.5µM | - | ? | . | -
CCCN1CNc2c(c(=O)[nH]c(=S)n2CCc2cc(Cl)cc(Cl)c2)C1 | - | - | - | - | . | .
Cc1ccc(/C=C/c2ccc(N(C)C)cc2)[n+](C)c1 | 10.3µM | -[2.29 µM] | - | 4.11µM | - | -
O=C(Nc1cccnc1Cl)c1cnn2c1NC(=C1CC1)C=C2C(F)F | . | - | - | . | . | .
O=C(c1ccc([N+](=O)[O-])s1)N1CCN(c2ccccc2)CC1 | ? | ? | - | 21µM | - | -
